Values joined by “and” are separate entries in the source; they are usually repeats but may differ in a detail not shown here. Identical values can stand only once. Screen size: about 5,500 compounds; about 2,000 (36%) were called active. Not shown: some 18% with an inconclusive outcome. No stated cut-off is given here; in the data, active means normalized growth mostly below about 0.91 (no sharp cut-off); inconclusive means no clear call, values can overlap the other calls; inactive means mostly above about 0.92. Some of the results follow.
Assay: chemical genetic growth profiling, strain panel (AID 1159580);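 further: tested at 20 µM; growth read once vehicle control cultures reached saturation at 30 °C; 1 = growth at the plate median or of vehicle wells; lower values mean less growth of the strain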
Conditions: S. cerevisiae deletion strains, growth OD

Measured: normalized growth

COc1ccccc1N1CCN(CCCNc2cc(=O)n(C)c(=O)n2C)CC1
inactive: locus YAL013W, strain DEP1, active compounds read low 0.976 | locus YAL021C, strain ccr4, active compounds read low 0.998 | locus YAL026C, strain drs2, active compounds read low 1.02 | locus YAL030W, strain snc1, active compounds read low 1.01 | locus YAL040C, strain CLN3, active compounds read low 1 | locus YBL061C, strain skt5, active compounds read low 1.01 | locus YBR009C, strain hhf1, active compounds read low 1 | locus YBR021W, strain FUR4, active compounds read low 1.05 | locus YBR023C, strain chs3, active compounds read low 1.02 | locus YBR171W, strain sec66, active compounds read low 1.02 | locus YBR229C, strain ROT2, active compounds read low 0.952 | locus YBR231C, strain swc5, active compounds read low 1.01 | locus YBR279W, strain paf1, active compounds read low 1.01 | locus YCL011C, strain gbp2, active compounds read low 1.01 | locus YCL016C, strain dcc1, active compounds read low 1.01 | locus YCL029C, strain bik1, active compounds read low 0.984 | locus YCL061C, strain MRC1 (second series), active compounds read low 1 | locus YCL061C, strain MRC1, active compounds read low 1.02 | locus YCL069W, strain vba3, active compounds read low 1.02 | locus YCR088W, strain abp1, active compounds read low 1.01 | locus YDL005C, strain med2, active compounds read low 1.02 | locus YDL035C, strain GPR1, active compounds read low 0.986 | locus YDL040C, strain nat1, active compounds read low 0.994 | locus YDL074C, strain BRE1, active compounds read low 0.961 | locus YDL101C, strain DUN1, active compounds read low 0.959 | locus YDL134C, strain PPH21, active compounds read low 0.984 | locus YDL185W, strain tfp1, active compounds read low 0.961 | locus YDL192W, strain arf1, active compounds read low 0.99 | locus YDR001C, strain nth1, active compounds read low 1.01 | locus YDR069C, strain doa4, active compounds read low 1.01 | locus YDR101C, strain arx1, active compounds read low 0.994 | locus YDR137W, strain rgp1, active compounds read low 1.03 | locus YDR150W, strain NUM1, active compounds read low 0.968 and 1.01 | locus YDR159W, strain sac3, active compounds read low 1 | locus YDR162C, strain NBP2, active compounds read low 0.962 | locus YDR195W, strain ref2 1.01 | locus YDR297W, strain sur2, active compounds read low 1.01 | locus YDR318W, strain mcm21, active compounds read low 1.01 | locus YDR334W, strain swr1, active compounds read low 1.02 | locus YDR335W, strain msn5, active compounds read low 1.02 | locus YDR363W, strain ESC2, active compounds read low 1 | locus YDR388W, active compounds read low 0.998 | locus YDR392W, strain spt3, active compounds read low 0.944 | locus YDR502C, strain sam2, active compounds read low 1 | locus YEL003W, strain gim4, active compounds read low 1.01 | locus YEL037C, strain rad23, active compounds read low 1.01 | locus YEL061C, strain CIN8 (second series), active compounds read low 1.01 | locus YEL061C, strain CIN8, active compounds read low 0.986 | locus YER002W, strain NOP16, active compounds read low 0.991 | locus YER015W, strain faa2, active compounds read low 1.02 | locus YER016W, strain bim1, active compounds read low 1.02 | locus YER110C, active compounds read low 0.994 | locus YER111C, strain swi4, active compounds read low 1 | locus YER155C, strain BEM2 (second series), active compounds read low 1.02 | locus YER155C, strain BEM2, active compounds read low 0.993 | locus YER167W, strain BCK2, active compounds read low 0.98 | locus YFR010W, strain ubp6, active compounds read low 1.02 | locus YGL078C, strain dbp3, active compounds read low 0.99 | locus YGL086W, strain mad1, active compounds read low 1.01 | locus YGL167C, strain pmr1, active compounds read low 1.01 | locus YGL173C, strain kem1, active compounds read low 1.01 | locus YGL227W, strain vid30, active compounds read low 1.01 | locus YGL240W, strain doc1, active compounds read low 0.996 | locus YGL248W, strain PDE1, active compounds read low 0.974 | locus YGL253W, strain hxk2, active compounds read low 1.01 | locus YGR078C, strain PAC10, active compounds read low 0.981 and 0.985 | locus YGR135W, strain pre9, active compounds read low 0.985 | locus YGR229C, strain SMI1, active compounds read low 1.01 | locus YGR252W, strain gcn5, active compounds read low 1.05 | locus YHR013C, strain ard1, active compounds read low 1.01 | locus YHR027C, strain rpn1, active compounds read low 1.01 | locus YHR030C, strain SLT2, active compounds read low 0.983 | locus YHR079C, strain IRE1 (second series), active compounds read low 1 | locus YHR094C, strain hxt1, active compounds read low 0.992 | locus YHR129C, strain ARP1, active compounds read low 0.988 | locus YHR142W, strain chs7, active compounds read low 1.01 | locus YHR200W, strain rpn10, active compounds read low 0.994 | locus YIL066C, strain RNR3, active compounds read low 0.985 | locus YIL073C, strain SPO22, active compounds read low 0.998 | locus YIL125W, strain kgd1, active compounds read low 0.997 | locus YIR030C, strain dcg1, active compounds read low 0.983 | locus YJL092W, strain hpr5, active compounds read low 1.01 | locus YJL095W, strain BCK1 (second series), active compounds read low 1.01 | locus YJL095W, strain BCK1, active compounds read low 1 | locus YJL115W, strain asf1, active compounds read low 1.03 | locus YJL129C, strain trk1, active compounds read low 1.05 | locus YJL134W, strain LCB3, active compounds read low 0.98 | locus YJL154C, strain vps35, active compounds read low 1.02 | locus YJL164C, strain tpk1, active compounds read low 1.01 | locus YJL166W, strain qcr8, active compounds read low 1.01 | locus YJL168C, strain set2, active compounds read low 0.998 | locus YJL187C, strain SWE1 (second series), active compounds read low 0.978 | locus YJL187C, strain SWE1, active compounds read low 1.01
